# From PubChem BioAssay
# Values without a mark were called inactive. For part of these data: Entries with a potency or affinity are not part of this list. The source made the active and inactive calls. Unless noted, no rule for the calls is given here.
# Tests used:
# [1] = antimalarial activity against Dd2 strain (AID 2302;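 active = growth inhibition above 50% at the single 2 µM test dose, taken to imply half-maximal potency below 2 µM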;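 also: 0% = DMSO untreated growth and 100% = chloroquine plus artemisinin killed control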); conditions: P. falciparum Dd2 in RBCs, LDH growth readout, 72 h; at 2 µM; stronger effect = higher value
# [2] = human hepatoma cell viability loss – ATP luminescence, cytotoxicity control for P. falciparum antimalarial project, primary screen (AID 2303;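 active = inhibition above 50%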;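 also: 0% = DMSO wells and 100% = digitonin-killed cells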); conditions: HepG2 viability, 24-48 h, at 10 µM, stronger effect = higher value
# [3] = target: L-lactate dehydrogenase (Plasmodium falciparum (isolate CDC / Honduras)) (UniProt Q27743); test: PfLDH activity inhibition – cell lysate, 3D7 strain, counter-screen for P. falciparum growth inhibition project (AID 2304);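 also: 0% = vehicle and 100% = reference inhibitor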; conditions: P. falciparum 3D7 crude extract, LDH APAD/NBT absorbance; at 2 µM; stronger effect = higher value
# [4] = inhibition of 3D7 malaria parasite growth – strain 3D7 (AID 2306);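 also: 0% = DMSO wells and 100% = chloroquine plus artemisinin control wells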; conditions: P. falciparum 3D7 erythrocytic growth, LDH absorbance, 72 h; at 2 µM; stronger effect = higher value
# [5] = target: Calcium-dependent protein kinase 1 (Plasmodium falciparum (isolate 3D7)) (UniProt P62344); test: PfCDPK1 kinase inhibitors, biochemical, TCAMS library (AID 1159585; cut-off not given, nearly all actives have IC50 up to about 0.98 µM;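 also: inhibitors leave more ATP so luminescence rises with inhibition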); conditions: recombinant PfCDPK1, Kinase-Glo ATP depletion luminescence
# [6] = target: Plasmodium falciparum protein kinase 6 (PK6, PF3D7_1337100) (UniProt Q8IDW1); test: PfPK6 kinase inhibitors, biochemical, TCAMS library (AID 1159586); conditions: recombinant PfPK6, Kinase-Glo ATP depletion luminescence
# [7] = target: Protein kinase 7 (PK7), Plasmodium falciparum 3D7 (PF3D7_0213400) (UniProt Q7YTF7); test: inhibition of Plasmodium PK7 catalytic activity – biochemical, TCAMS antimalarial set, Kinase-Glo luminescence (AID 1159587); conditions: recombinant PfPK7, Kinase-Glo ATP depletion luminescence
# [8] = target: Calcium-dependent protein kinase 4 (Plasmodium falciparum (isolate 3D7)) (UniProt Q8IBS5); test: PfCDPK4 kinase inhibitors, biochemical, TCAMS library (AID 1159588; cut-off not given, nearly all actives have IC50 up to about 0.91 µM); conditions: recombinant PfCDPK4, Kinase-Glo ATP depletion luminescence
# Sequence of Calcium-dependent protein kinase 4 (Plasmodium falciparum (isolate 3D7)) (Q8IBS5 whole entry, looked up): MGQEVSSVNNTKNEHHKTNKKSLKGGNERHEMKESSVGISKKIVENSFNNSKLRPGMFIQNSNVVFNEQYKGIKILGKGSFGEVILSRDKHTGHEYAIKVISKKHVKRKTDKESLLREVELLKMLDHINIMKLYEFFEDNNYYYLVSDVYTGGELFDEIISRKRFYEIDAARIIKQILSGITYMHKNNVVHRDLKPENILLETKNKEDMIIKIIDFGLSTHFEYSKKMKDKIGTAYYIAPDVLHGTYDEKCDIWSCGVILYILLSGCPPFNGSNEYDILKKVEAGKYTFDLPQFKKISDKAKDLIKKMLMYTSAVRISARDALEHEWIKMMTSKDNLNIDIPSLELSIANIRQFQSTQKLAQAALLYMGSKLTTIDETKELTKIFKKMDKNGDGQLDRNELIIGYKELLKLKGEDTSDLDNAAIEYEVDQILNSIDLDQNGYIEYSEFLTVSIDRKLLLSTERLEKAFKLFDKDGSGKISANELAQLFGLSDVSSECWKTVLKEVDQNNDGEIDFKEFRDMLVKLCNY
# Sequence of Calcium-dependent protein kinase 1 (Plasmodium falciparum (isolate 3D7)) (P62344 whole entry, looked up): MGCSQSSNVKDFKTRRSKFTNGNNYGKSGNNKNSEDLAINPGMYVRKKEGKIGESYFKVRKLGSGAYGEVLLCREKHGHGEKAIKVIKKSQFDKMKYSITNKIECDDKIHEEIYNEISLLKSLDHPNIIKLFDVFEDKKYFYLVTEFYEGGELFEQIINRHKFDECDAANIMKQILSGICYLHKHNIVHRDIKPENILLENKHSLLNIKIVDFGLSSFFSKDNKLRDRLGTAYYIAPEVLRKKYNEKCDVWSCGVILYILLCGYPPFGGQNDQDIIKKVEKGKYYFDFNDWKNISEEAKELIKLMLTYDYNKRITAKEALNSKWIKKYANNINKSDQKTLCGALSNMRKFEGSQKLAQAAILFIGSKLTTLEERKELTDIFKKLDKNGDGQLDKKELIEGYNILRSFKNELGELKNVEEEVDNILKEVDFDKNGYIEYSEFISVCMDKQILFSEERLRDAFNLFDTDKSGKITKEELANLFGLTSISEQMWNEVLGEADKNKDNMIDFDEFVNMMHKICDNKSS
# Sequence of Protein kinase 7 (PK7), Plasmodium falciparum 3D7 (PF3D7_0213400) (Q7YTF7 1-343): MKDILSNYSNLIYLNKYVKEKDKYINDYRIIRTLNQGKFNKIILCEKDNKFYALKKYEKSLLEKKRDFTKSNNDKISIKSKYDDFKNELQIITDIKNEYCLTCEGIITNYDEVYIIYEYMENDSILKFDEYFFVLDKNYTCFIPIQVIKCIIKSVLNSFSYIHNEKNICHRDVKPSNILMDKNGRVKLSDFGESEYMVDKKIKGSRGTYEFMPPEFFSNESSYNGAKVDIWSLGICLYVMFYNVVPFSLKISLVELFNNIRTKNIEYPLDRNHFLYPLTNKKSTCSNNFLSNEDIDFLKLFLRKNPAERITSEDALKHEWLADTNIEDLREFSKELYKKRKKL
# Sequence of Plasmodium falciparum protein kinase 6 (PK6, PF3D7_1337100) (Q8IDW1 1-305): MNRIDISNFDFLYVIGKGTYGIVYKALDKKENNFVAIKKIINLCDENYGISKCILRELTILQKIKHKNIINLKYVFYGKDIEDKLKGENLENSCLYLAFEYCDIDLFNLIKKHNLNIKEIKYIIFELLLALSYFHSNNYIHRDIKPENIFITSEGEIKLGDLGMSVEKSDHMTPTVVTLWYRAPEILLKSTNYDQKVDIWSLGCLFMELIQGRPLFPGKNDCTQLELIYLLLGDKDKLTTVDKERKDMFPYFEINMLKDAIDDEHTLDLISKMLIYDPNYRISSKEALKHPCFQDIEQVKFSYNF
# Sequence of L-lactate dehydrogenase (Plasmodium falciparum (isolate CDC / Honduras)) (Q27743 whole entry, looked up): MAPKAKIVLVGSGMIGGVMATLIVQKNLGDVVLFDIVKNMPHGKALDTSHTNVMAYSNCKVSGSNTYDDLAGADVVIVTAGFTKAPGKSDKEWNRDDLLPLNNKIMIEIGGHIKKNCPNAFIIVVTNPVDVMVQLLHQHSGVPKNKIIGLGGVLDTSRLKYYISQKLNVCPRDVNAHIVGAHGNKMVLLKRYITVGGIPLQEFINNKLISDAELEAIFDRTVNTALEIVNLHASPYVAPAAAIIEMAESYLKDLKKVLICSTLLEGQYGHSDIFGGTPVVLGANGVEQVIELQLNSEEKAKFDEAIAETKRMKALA
Compound,growth inhibition [1],inhibition [2],inhibition [3],growth inhibition [4],outcome [5],outcome [6],outcome [7],outcome [8]
C=C(C)C1CC=C(CN2CCC(N3CCc4cc(NC(=O)c5cc(C)on5)ccc43)C2)CC1 (stereo unspecified),95% (active),26%,0%,90% (active),inactive,inactive,inactive,inactive
COc1ccc(S(=O)(=O)NCCCC2CCN(CCCCCNC(=O)C=Cc3ccc(Cl)c(Cl)c3)CC2)cc1,12%,24%,0%,85% (active),inactive,inactive,inactive,inactive
CC(C)c1ccc(CN2CCC(CNC(=O)c3cc(-c4ccccc4F)cs3)C2)cc1 (stereo unspecified),29%,32%,5%,101% (active),inactive,inactive,inactive,inactive
Cc1cc(N)c2cc(NC(=O)c3cc(C(F)(F)F)cc(C(F)(F)F)c3)ccc2n1,99% (active),100% (active),5%,102% (active),inactive,inactive,inactive,inactive
Cc1ccc(-n2[nH]c(C)c(N=Nc3cccc(-c4cccc(NC(=O)OC(C)(C)C)c4)c3O)c2=O)cc1C,21%,39%,-4%,94% (active),inactive,inactive,inactive,inactive
COc1cc(NCCCNCC2c3ccccc3Oc3ccccc32)nc2ccccc12,66% (active),99% (active),-9%,99% (active),inactive,inactive,inactive,inactive
CCCC(C)N(Cc1ccc(C(C)(C)C)cc1)C(=O)c1cccc(C#N)c1 (stereo unspecified),45%,14%,-9%,86% (active),inactive,inactive,inactive,inactive
c1ccc2c(Nc3ccc(Oc4ccc(Nc5c6ccccc6nc6ccccc56)cc4)cc3)c3ccccc3nc2c1,99% (active),21%,-2%,101% (active),inactive,inactive,inactive,inactive
Cc1[nH]c(C)c(-c2ccc(C(=O)c3ccc(Cl)cc3)cc2)c(=O)c1Cl,95% (active),-1%,4%,98% (active),inactive,inactive,inactive,inactive
COc1ccc2nccc([C@@H](O)CN3CCC(NCc4cc5cc([N+](=O)[O-])ccc5[nH]4)CC3)c2c1,57% (active),29%,4%,99% (active),inactive,inactive,inactive,inactive
Cc1cc(N2CCCC2)nc(Nc2ccc(NC(=O)c3ccco3)cc2)n1,43%,23%,-3%,100% (active),inactive,inactive,inactive,inactive
N#Cc1nc2ccc(OCCN(Cc3ccccc3C(F)(F)F)c3ccc(C#N)c(C(F)(F)F)c3)cc2s1,47%,23%,6%,93% (active),inactive,inactive,inactive,inactive
Cc1cc(N2CCOCC2)nc2ccc(NC(=O)c3ccc(Cl)c([N+](=O)[O-])c3)cc12,15%,12%,3%,98% (active),inactive,inactive,inactive,inactive
COCCNCc1nc(-c2ccc3c(Nc4ccc(F)c(O)c4)ccnc3c2)cs1,99% (active),-7%,6%,101% (active),inactive,inactive,inactive,inactive
Cc1ccc(NC(=O)c2cnc(N3CCN(c4ccncc4)CC3)c(Cl)c2)cc1,24%,25%,4%,94% (active),inactive,inactive,inactive,inactive
CC(C)N1CCC(Oc2ccc(CN3CCN(C(c4ccccc4)c4ccc(Cl)cc4)CC3)cc2)CC1 (stereo unspecified),46%,44%,4%,97% (active),inactive,inactive,inactive,inactive
Cc1cccc(CN2CCCC3(CCN(Cc4ccccc4O)C3)C2)c1 (stereo unspecified),76% (active),14%,-3%,99% (active),inactive,inactive,inactive,inactive
CC(C)C[C@@H](/C=N/N1CCOC1=O)NC(=O)[C@H](CC(C)C)NC(=O)c1ccc(F)cc1,72% (active),1%,-4%,85% (active),inactive,inactive,inactive,inactive
CNC(=O)C1Cc2c([nH]c3c(C)cccc23)C2(N1)C(=O)Nc1ccc(OC(F)(F)F)cc12 (stereo unspecified),50% (active),-7%,-3%,100% (active),inactive,inactive,inactive,inactive
COc1ccc2c(NN=Cc3cccc(Cl)c3)ccnc2c1,94% (active),32%,-3%,101% (active),inactive,inactive,inactive,inactive
CC(C)N1CCN(CCCNc2c3ccccc3nc3ccccc23)CC1,1%,29%,8%,100% (active),inactive,inactive,inactive,inactive

Compound,growth inhibition [1],inhibition [2],inhibition [3],growth inhibition [4],outcome [5],outcome [6],outcome [7],outcome [8]
COc1ccc(NC(=O)Nc2ccc(-c3ccncc3)c(C(F)(F)F)c2)cc1N1CCN(C)CC1,62% (active),5%,2%,101% (active),inactive,inactive,inactive,inactive
Cc1cc(N[C@@H](CC(C)C)C(=O)NCCOc2ccccc2)nc(Nc2ccccc2)n1,9%,9%,-2%,93% (active),inactive,inactive,inactive,inactive
Cc1cc(NN=Cc2ccccc2Cl)c2cc(F)ccc2n1,4%,5%,-2%,101% (active),inactive,inactive,inactive,inactive
Cc1cc(NCCC(=O)NCCOc2ccccc2)nc(NCc2ccccc2C)n1,29%,17%,0%,92% (active),inactive,inactive,inactive,inactive
CCN(CCCN1CCCCC1)c1cc(C)nc(Nc2cc(Cl)ccc2C)n1,37%,36%,-1%,99% (active),inactive,inactive,inactive,inactive
c1ccc2c(NCCc3cnc[nH]3)c3ccccc3nc2c1,-1%,20%,6%,91% (active),inactive,inactive,inactive,inactive
O=C(NCCN1CCOCC1)c1ccc(N2CCC(Oc3ccc4ccccc4c3)CC2)nc1,30%,1%,-3%,92% (active),inactive,inactive,inactive,inactive
CCCc1cc(Cc2cnc(N)nc2N)cc(CCC)c1OCCCCC(=O)OCC,-3%,1%,4%,93% (active),inactive,inactive,inactive,inactive
Cn1c(/C=C/C(=O)NC2CCC(CCN3CCc4ccc(C#N)cc4CC3)CC2)cc2ccccc21 (stereo unspecified),29%,15%,-1%,101% (active),inactive,inactive,inactive,inactive
CCCc1cc(NC2CCN(C)CC2)nc(Nc2cccc(OC)c2)n1,28%,31%,-3%,100% (active),inactive,inactive,inactive,inactive
O=C(Nc1ccc2c(c1)CCN(C1CCC1)CC2)c1ccc(-n2ccnc2)cn1,-1%,8%,0%,92% (active),inactive,inactive,inactive,inactive
O=c1cc(NCCCNC2CCOc3c(Cl)cc(Cl)cc32)[nH]c2ccccc12 (stereo unspecified),88% (active),-7%,-3%,100% (active),inactive,inactive,inactive,inactive
O=C1Nc2cccc3c2C1(CCCCN1CCC(c2c[nH]c4cc(C(F)(F)F)ccc24)CC1)CCC3 (stereo unspecified),79% (active),99% (active),3%,99% (active),inactive,inactive,inactive,inactive
CC(CO)(CO)NCc1cc2c3ccccc3c(CNC(C)(CO)CO)cc2c2ccccc12,98% (active),40%,3%,96% (active),inactive,inactive,inactive,inactive
Cc1ccccc1C1CCN(C2CCC(NC(=O)/C=C/c3cccc(F)c3F)CC2)CC1 (stereo unspecified),45%,57% (active),-3%,89% (active),inactive,inactive,inactive,inactive
CN1CCN(c2cc(NC(=O)c3ccc(-c4ccc(C#N)cc4)cc3)ccc2Cl)CC1,94% (active),29%,-5%,101% (active),inactive,inactive,inactive,inactive
Cc1ccc(-c2noc(COc3ccccc3C(=O)NC3CCCC3)n2)cc1,92% (active),9%,-4%,89% (active),inactive,inactive,inactive,inactive
CCN1CCC(N(Cc2ccc(-c3ccc(C(F)(F)F)cc3)cc2)C(=O)Cn2c(CCc3cccc(F)c3F)nc(=O)c3ccccc32)CC1,95% (active),99% (active),3%,95% (active),inactive,inactive,inactive,inactive
N#Cc1ccc(-c2ccc(C(=O)NCCCCN3CCC(n4cnc5ccccc54)CC3)cc2)cc1,2%,15%,-3%,94% (active),inactive,inactive,inactive,inactive
Nc1ccnc(N2CCC(CCOc3ccnc4cc(Cl)ccc34)CC2)c1,99% (active),34%,4%,100% (active),inactive,inactive,inactive,inactive
CC(C)COc1ccc(Cl)cc1Nc1nc(-c2nc3ccccc3[nH]2)cs1,29%,2%,0%,96% (active),inactive,inactive,inactive,inactive
